Results reported in PubChem BioAssay AID1159580 (chemical genetic matrix, 2015).
“And” between values parts separate entries of the source, which are not always exact repeats. Equal values may be shown once. In all, about 5,500 compounds went through this assay and about 2,000 (36%) were called active. About 18% were inconclusive and are not listed. No stated cut-off is given here; in the data, active means normalized growth mostly below about 0.91 (no sharp cut-off); inconclusive means no clear call, values can overlap the other calls; inactive means mostly above about 0.92. The list shows a part of the results.

Assay: chemical genetic growth profiling, strain panel (AID 1159580);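 further: tested at 20 µM; growth read once vehicle control cultures reached saturation at 30 °C; 1 = growth at the plate median or of vehicle wells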
Settings: S. cerevisiae deletion strains, growth OD

Measured: normalized growth

CN(C)CCN(Cc1cccs1)c1ccccn1
inactive: locus YAL021C, strain ccr4, stronger effect = lower value 1 | locus YAL026C, strain drs2, stronger effect = lower value 1.01 | locus YAL030W, strain snc1, stronger effect = lower value 1 | locus YAL040C, strain CLN3, stronger effect = lower value 1.02 | locus YBL061C, strain skt5, stronger effect = lower value 1 | locus YBR009C, strain hhf1, stronger effect = lower value 0.996 | locus YBR021W, strain FUR4, stronger effect = lower value 1.01 | locus YBR023C, strain chs3, stronger effect = lower value 1.01 | locus YBR171W, strain sec66, stronger effect = lower value 1.01 | locus YBR229C, strain ROT2, stronger effect = lower value 1 | locus YBR231C, strain swc5, stronger effect = lower value 1.01 | locus YBR279W, strain paf1, stronger effect = lower value 1 | locus YCL011C, strain gbp2, stronger effect = lower value 1.01 | locus YCL016C, strain dcc1, stronger effect = lower value 1.01 | locus YCL029C, strain bik1, stronger effect = lower value 1.02 | locus YCL061C, strain MRC1 (second series), stronger effect = lower value 1.01 | locus YCL061C, strain MRC1, stronger effect = lower value 1.01 | locus YCL069W, strain vba3, stronger effect = lower value 1.01 | locus YCR088W, strain abp1, stronger effect = lower value 1.01 | locus YDL005C, strain med2, stronger effect = lower value 1.01 | locus YDL035C, strain GPR1, stronger effect = lower value 1 | locus YDL040C, strain nat1, stronger effect = lower value 1.01 | locus YDL074C, strain BRE1, stronger effect = lower value 0.974 | locus YDL101C, strain DUN1, stronger effect = lower value 0.99 | locus YDL134C, strain PPH21, stronger effect = lower value 1.02 | locus YDL185W, strain tfp1, stronger effect = lower value 1.02 | locus YDL192W, strain arf1, stronger effect = lower value 1.01 | locus YDR001C, strain nth1, stronger effect = lower value 1.01 | locus YDR069C, strain doa4, stronger effect = lower value 1 | locus YDR101C, strain arx1, stronger effect = lower value 0.957 | locus YDR137W, strain rgp1, stronger effect = lower value 1.03 | locus YDR150W, strain NUM1, stronger effect = lower value 1.02 | locus YDR159W, strain sac3, stronger effect = lower value 1.01 | locus YDR162C, strain NBP2, stronger effect = lower value 1.01 | locus YDR195W, strain ref2 0.999 | locus YDR297W, strain sur2, stronger effect = lower value 0.999 | locus YDR318W, strain mcm21, stronger effect = lower value 1.02 | locus YDR334W, strain swr1, stronger effect = lower value 1.02 | locus YDR335W, strain msn5, stronger effect = lower value 1.01 | locus YDR363W, strain ESC2, stronger effect = lower value 0.986 | locus YDR388W, stronger effect = lower value 1.02 | locus YDR392W, strain spt3, stronger effect = lower value 1.01 | locus YDR502C, strain sam2, stronger effect = lower value 1 | locus YEL003W, strain gim4, stronger effect = lower value 1.01 | locus YEL037C, strain rad23, stronger effect = lower value 1.01 | locus YEL061C, strain CIN8 (second series), stronger effect = lower value 1.01 | locus YEL061C, strain CIN8, stronger effect = lower value 1 | locus YER002W, strain NOP16, stronger effect = lower value 1.01 | locus YER015W, strain faa2, stronger effect = lower value 1 | locus YER016W, strain bim1, stronger effect = lower value 1.01 | locus YER110C, stronger effect = lower value 1.01 | locus YER111C, strain swi4, stronger effect = lower value 1.02 | locus YER155C, strain BEM2 (second series), stronger effect = lower value 1.01 | locus YER155C, strain BEM2, stronger effect = lower value 1.01 | locus YER167W, strain BCK2, stronger effect = lower value 1.01 | locus YFR010W, strain ubp6, stronger effect = lower value 1.01 | locus YGL078C, strain dbp3, stronger effect = lower value 1.01 | locus YGL086W, strain mad1, stronger effect = lower value 0.982 | locus YGL167C, strain pmr1, stronger effect = lower value 1.01 | locus YGL173C, strain kem1, stronger effect = lower value 1.01 | locus YGL227W, strain vid30, stronger effect = lower value 1.01 | locus YGL240W, strain doc1, stronger effect = lower value 1.02 | locus YGL248W, strain PDE1, stronger effect = lower value 0.993 | locus YGL253W, strain hxk2, stronger effect = lower value 1.02 | locus YGR078C, strain PAC10, stronger effect = lower value 1.01 | locus YGR135W, strain pre9, stronger effect = lower value 1.05 | locus YGR229C, strain SMI1, stronger effect = lower value 0.996 | locus YGR252W, strain gcn5, stronger effect = lower value 1.07 | locus YHR013C, strain ard1, stronger effect = lower value 0.993 | locus YHR027C, strain rpn1, stronger effect = lower value 1 | locus YHR030C, strain SLT2, stronger effect = lower value 1.01 and 0.934 | locus YHR079C, strain IRE1 (second series), stronger effect = lower value 1.01 | locus YHR079C, strain IRE1, stronger effect = lower value 0.98 | locus YHR094C, strain hxt1, stronger effect = lower value 1.01 | locus YHR129C, strain ARP1, stronger effect = lower value 1.01 | locus YHR142W, strain chs7, stronger effect = lower value 1.01 | locus YHR200W, strain rpn10, stronger effect = lower value 1.01 | locus YIL066C, strain RNR3, stronger effect = lower value 1.01 | locus YIL073C, strain SPO22, stronger effect = lower value 1.07 | locus YIL125W, strain kgd1, stronger effect = lower value 0.993 | locus YIR030C, strain dcg1, stronger effect = lower value 1.01 | locus YJL092W, strain hpr5, stronger effect = lower value 1 | locus YJL095W, strain BCK1 (second series), stronger effect = lower value 1.01 | locus YJL095W, strain BCK1, stronger effect = lower value 0.993 and 0.95 | locus YJL115W, strain asf1, stronger effect = lower value 1.03 | locus YJL129C, strain trk1, stronger effect = lower value 1 | locus YJL134W, strain LCB3, stronger effect = lower value 1.01 | locus YJL154C, strain vps35, stronger effect = lower value 1.01 | locus YJL164C, strain tpk1, stronger effect = lower value 1 | locus YJL166W, strain qcr8, stronger effect = lower value 1 | locus YJL168C, strain set2, stronger effect = lower value 1.01 | locus YJL187C, strain SWE1 (second series), stronger effect = lower value 0.998 | locus YJL187C, strain SWE1, stronger effect = lower value 1 | locus YJR043C, strain POL32, stronger effect = lower value 1.01
